Results filed as inconclusive are left out. Active and inactive are the calls of the source. The call rests on the fitted dose curve; in most records, active means well fitted cell-killing curve with a large enough effect; inconclusive means small, poorly fitted or top-dose-only effect, or effect the other way; inactive means no such curve, though single readings can be large or run the other way.
Test: Quantitative High-Throughput drug screen in 47 multiple myeloma cell lines against the NCATS MIPE library collection: KMS20_JCRB cell viability assay (AID 1918973); further: nearly all actives have a fitted effect of over 45% in size
Details: CellTiter-Glo ATP, 48 h; series mostly up to 45.8 µM
From the text: PI: Beverly A. Mock Ph.D.
Laboratory of Cancer Biology and Genetics,
Center for Cancer Research, National Cancer Institute,
National Institute of Health, Bethesda, Maryland
Drug resistance and disease progression are common in multiple myeloma (MM) patients, underscoring the need for new therapeutic combinations. […] We hypothesized that effective combinations would reduce MYC expression and enhance p16 activity. […] These preclinical data identify potentially useful drug combinations for evaluation in drug-resistant MM and reveal potential mechanisms of combined drug sensitivity.
Described herein is the primary MIPE qHTS used to cherrypick compounds. Validated compounds were then further tested for potential synergistic activiy.
[1] Peat TJ, Gaikwad SM, Dubois W, Gyabaah-Kessie N, Zhang S, Gorjifard S, Phyo Z, Andres M, Hughitt VK, Simpson RM, Miller MA, Girvin AT, Taylor A, Williams D, D'Antonio N, Zhang Y, Rajagopalan A, Flietner E, Wilson K, Zhang X, Shinn P, Klumpp-Thomas C, McKnight C, Itkin Z, Chen L, Kazandijian D, Zhang J, Michalowski AM, Simmons JK, Keats J, Thomas CJ, Mock BA. Drug combinations identified by high-throughput screening promote cell cycle transition and upregulate Smad pathways in myeloma. Cancer Lett. 2023 Aug 1;568:216284. doi: 10.1016/j.canlet.2023.216284. Epub 2023 Jun 24. PMID: 37356470; PMCID: PMC10408729.
SEQUENCE No. (e.g., 1, 2, 3, etc.); […] (e.g., Cells, Incubation, Reagent, etc.); VALUE and DESCRIPTION.
1; Cells; 5 uL; white, solid bottom 1536-well Greiner assay plate.
2; Compounds; 23 nL; Kalypsis pin tool (Wako USA) equipped with a 1536-well pin head to transfer to the assay plates.
3; Incubation; 48 hours; 37C incubation.
4; Reagent;5uL; CellTiter Glo (Promega).
5; Detector; 425V; Luminescence; Viewlux PerkinElmer.
NOTES (numbers refer to Sequence numbers above)
1. The cell-based screening methods employed in this study were like those previously published. Briefly, the corresponding myeloma cell lines were screened in 1,536-well plates with 500 cells, 5-uL per well for inhibition of cell viability (assessed by measuring ATP levels with CellTiterGlo).
2. NCATS MIPE 4.0 library of approved and investigational drugs were added using the Kalypsis pin tool. Wells treated with DMSO only for 100% viability and media only wells for 0% viability were used as controls.
3. The assay plates were covered and incubated for 48 hours in a 37C, 5% CO2 incubator with controlled humidity.
4. After 48 hours, CellTilter-GloTM luminescent substrate mix (Promega) reagent was added to the assay plate and plates we incubated for 5 min at room temperature.
5. Signal was measured as median relative luminescence units on a ViewLux (PerkinElmer) multiplate reader.
[1] Heske CM, Davis MI, Baumgart JT, Wilson K, Gormally MV, Chen L, Zhang X, Ceribelli M, Duveau DY, Guha R, Ferrer M, Arnaldez FI, Ji J, Tran HL, Zhang Y, Mendoza A, Helman LJ, Thomas CJ. Matrix Screen Identifies Synergistic Combination of PARP Inhibitors and Nicotinamide Phosphoribosyltransferase (NAMPT) Inhibitors in Ewing Sarcoma. Clin Cancer Res. 2017 Dec 1;23(23):7301-7311. doi: 10.1158/1078-0432.CCR-17-1121. Epub 2017 Sep 12. PMID: 28899971; PMCID: PMC6636827.
In the case of `COc1nccc(-c2c(-c3ccc(F)cc3)ncn2C2CCNCC2)n1`, the Potency is reported as “inactive”.
With `COc1ccc(C=CC(=O)Nc2ccccc2C(=O)O)cc1OC` the Potency was 11.8 µM (active).
With `O=C(O)C1=CO[C@@H](O[C@@H]2O[C@H](CO)[C@H](O)[C@H](O)[C@H]2O)[C@@H]2C(CO)=CC[C@H]12` the Potency was “inactive”.
For `CCN1CCC(n2cc(CNc3cc(Cl)c4ncc(C#N)c(Nc5ccc(F)c(Cl)c5)c4c3)nn2)CC1`, the Potency was 16.6 µM (active).
For `CCC=CC[C@H]1C(=O)CC[C@@H]1CC(=O)OC`, the Potency was “inactive”.
For `N#CC(c1ccnc(NCCc2cccnc2)n1)c1nc2ccccc2s1` (stereo not given), the Potency was 14.8 µM (active).
In the case of `Cc1cccc2c1CC[C@H](CN1CCC(c3c(Cl)cccc3Cl)CC1)C[C@@H]2O`, the Potency is reported as 20.9 µM (active).
For `O=C1NC(=O)C(c2cnc3ccccn23)=C1c1cn2c3c(cccc13)CN(C(=O)N1CCOCC1)CC2`, the Potency was 3.72 µM (active).
With `COc1ccc(-c2cc3nccn3c(Nc3ncccc3C(N)=O)n2)cc1OC` the Potency was 0.418 µM (active).
In the case of `OC[C@H]1O[C@@H](Oc2ccc(O)cc2)[C@H](O)[C@@H](O)[C@H]1O`, the Potency is reported as “inactive”.
For `COc1ccc2c(c1)CC[C@H]1[C@@H]2CC[C@]2(C)[C@@H](NCCCCCCN3C(=O)C=CC3=O)CC[C@H]12`, the Potency was “inactive”.
For `CC1(C)CC(=O)c2c(C(F)(F)F)nn(-c3ccc(C(N)=O)c(NC4CCC(O)CC4)c3)c2C1` (stereo not given), the Potency was 0.0935 µM (active).
For `OC(c1cc(C(F)(F)F)nc2c(C(F)(F)F)cccc12)C1CCCCN1` (stereo not given), the Potency was 10.5 µM (active).
For `CO[C@@H]1C(N(C)C(=O)c2ccccc2)C[C@H]2O[C@]1(C)n1c3ccccc3c3c4c(c5c6ccccc6n2c5c31)C(=O)NC4=O` (stereo not given in full), the Potency was 3.72 µM (active).
With `CC1=C(C(=O)Nc2cc3cn[nH]c3cc2F)C(c2ccc(C(F)(F)F)cc2)CC(=O)N1` (stereo not given) the Potency was “inactive”.
With `CC1=C(CC(=O)O)c2cc(F)ccc2C1=Cc1ccc(S(C)=O)cc1` (stereo not given) the Potency was 9.35 µM (active).
In the case of `CC(C)n1c(C=C[C@H](O)C[C@H](O)CC(=O)O)c(-c2ccc(F)cc2)c2ccccc21`, the Potency is reported as 20.9 µM (active).
In the case of `C=CCc1cccc(C=NNC(=O)CN2CCN(Cc3ccccc3)CC2)c1O`, the Potency is reported as 20.9 µM (active).
For `Clc1ccc(C2(c3ccc(-c4cn[nH]c4)cc3)CCNCC2)cc1`, the Potency was 5.26 µM (active).
For `CC1CCN(c2cc(N3CCN(C)CC3)ccc2NC(=O)c2cc(C#N)c[nH]2)CC1`, the Potency was “inactive”.
For `CNC1CCC(N(Cc2cccc(-c3ccncc3)c2)C(=O)c2sc3ccccc3c2Cl)CC1` (stereo not given), the Potency was 5.26 µM (active).
For `CN1CCC(COc2cnc(-c3cccc(Cn4nc(-c5cccc(C#N)c5)ccc4=O)c3)nc2)CC1`, the Potency was 0.526 µM (active).
With `Cc1cccc(Nc2nc(N[C@@H]3CCCC[C@H]3N)ncc2C(N)=O)c1` the Potency was 4.69 µM (active).
In the case of `NC(=O)c1ncn([C@@H]2O[C@H](CO)[C@@H](O)[C@@H]2O)n1`, the Potency is reported as “inactive”.
With `O=C1CN2Cc3c(ccc(Cl)c3Cl)N=C2N1` the Potency was “inactive”.
With `CN(C)CCOc1ccc(-c2nc(-c3ccc4c(c3)CCC4=NO)c(-c3ccncc3)[nH]2)cc1` the Potency was 6.62 µM (active).
In the case of `COc1ccc(-c2ccc3ncc4c(c3c2)n(-c2ccc(N3CCNCC3)c(C(F)(F)F)c2)c(=O)n4C)cn1`, the Potency is reported as 0.0066 µM (active).
In the case of `COc1c(C)cnc(Cn2cnc3c(Cl)nc(N)nc32)c1C`, the Potency is reported as 0.209 µM (active).
With `CN1C(=O)C(Cc2c[nH]c3ccccc23)NC1=S` (stereo not given) the Potency was “inactive”.
With `CN1[C@H]2CC[C@H]1CC(OC(=O)c1c[nH]c3ccccc13)C2` (stereo not given in full) the Potency was 14.8 µM (active).
With `CCNC(=O)c1noc(-c2cc(C(C)C)c(O)cc2O)c1-c1ccc(CN2CCOCC2)cc1` the Potency was 0.0209 µM (active).
In the case of `CN1CC(=O)N2C(Cc3c([nH]c4ccccc34)[C@H]2c2ccc3c(c2)OCO3)C1=O` (stereo not given in full), the Potency is reported as “inactive”.
In the case of `CCCCN(CCCC)CC(O)c1cc(Cl)cc2c1-c1ccc(Cl)cc1C2=Cc1ccc(Cl)cc1` (stereo not given), the Potency is reported as 11.8 µM (active).
For `CC(C)N(CCCNC(=O)Nc1ccc(C(C)(C)C)cc1)C[C@H]1O[C@@H](n2cc(Br)c3c(N)ncnc32)[C@H](O)[C@H]1O`, the Potency was 5.26 µM (active).
In the case of `COc1ccc2nc3cc(Cl)ccc3c(Nc3cc(CN4CCCC4)c(O)c(CN4CCCC4)c3)c2n1`, the Potency is reported as 20.9 µM (active).
In the case of `CCc1cccc(CC)c1NC(=O)N1Cc2[nH]nc(NC(=O)c3ccc(N4CCN(C)CC4)cc3)c2C1`, the Potency is reported as 14.8 µM (active).
With `O=C(Nc1cccc2c(=O)cc(-c3nn[nH]n3)oc12)c1ccc(OCCCCc2ccccc2)cc1` the Potency was 14.8 µM (active).
For `Cc1ccccc1-n1c(Cn2nc(-c3cccc(O)c3)c3c(N)ncnc32)nc2cccc(C)c2c1=O`, the Potency was 5.26 µM (active).
In the case of `CCN1CCN(c2ccc(Nc3cc(N(C)C(=O)Nc4c(Cl)c(OC)cc(OC)c4Cl)ncn3)cc2)CC1`, the Potency is reported as 2.09 µM (active).
In the case of `C[C@H]1COC2=C1C(=O)C(=O)c1c2ccc2c1CCCC2(C)C`, the Potency is reported as 10.5 µM (active).

— PubChem BioAssay (NCATS)
Potency means the concentration at half of the fitted maximal effect.
